Assay results as given in PubChem BioAssay AID1159580 (chemical genetic matrix, 2015).
Values joined by “and” are separate entries in the source; they are usually repeats but may differ in a detail not shown here. Identical values can stand only once. Hit rate of the full screen: of about 5,500 compounds, about 2,000 (36%) were called active. Another 18% or so got no clear call; they are omitted. Rule as the data show it: active = normalized growth mostly below about 0.91 (no sharp cut-off); inconclusive = no clear call, values can overlap the other calls; inactive = mostly above about 0.92. Some of the results follow.

Assay: chemical genetic growth profiling, strain panel (AID 1159580);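 also: tested at 20 µM; growth read once vehicle control cultures reached saturation at 30 °C; 1 = growth at the plate median or of vehicle wells; lower values mean less growth of the strain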
Settings: S. cerevisiae deletion strains, growth OD

Measured: normalized growth

NC[C@@H]1O[C@H](O[C@@H]2[C@@H](CO)OC(O[C@@H]3[C@@H](O)[C@H](N)C[C@H](N)[C@H]3O[C@H]3O[C@H](CO)[C@@H](O)[C@H](O)[C@H]3N)[C@@H]2O)[C@H](N)[C@@H](O)[C@@H]1O (stereo partly drawn)
inactive: locus YAL021C, strain ccr4, hits give low values 0.996 | locus YAL026C, strain drs2, hits give low values 0.992 | locus YAL030W, strain snc1, hits give low values 0.995 | locus YBL061C, strain skt5, hits give low values 0.995 | locus YBR009C, strain hhf1, hits give low values 0.986 | locus YBR021W, strain FUR4, hits give low values 1.03 | locus YBR023C, strain chs3, hits give low values 0.999 | locus YBR171W, strain sec66, hits give low values 0.973 | locus YBR229C, strain ROT2, hits give low values 0.96 | locus YBR231C, strain swc5, hits give low values 0.992 | locus YBR279W, strain paf1, hits give low values 0.992 | locus YCL011C, strain gbp2, hits give low values 0.985 | locus YCL016C, strain dcc1, hits give low values 0.988 | locus YCL029C, strain bik1, hits give low values 1 | locus YCL061C, strain MRC1, hits give low values 0.953 | locus YCL069W, strain vba3, hits give low values 0.992 | locus YCR088W, strain abp1, hits give low values 0.997 | locus YDL005C, strain med2, hits give low values 0.992 | locus YDL035C, strain GPR1, hits give low values 0.996 | locus YDL040C, strain nat1, hits give low values 0.984 | locus YDL074C, strain BRE1, hits give low values 0.961 | locus YDL101C, strain DUN1, hits give low values 0.98 | locus YDL134C, strain PPH21, hits give low values 1.01 | locus YDL185W, strain tfp1, hits give low values 0.982 | locus YDL192W, strain arf1, hits give low values 0.991 | locus YDR001C, strain nth1, hits give low values 0.995 | locus YDR069C, strain doa4, hits give low values 0.994 | locus YDR101C, strain arx1, hits give low values 0.985 | locus YDR137W, strain rgp1, hits give low values 1.01 | locus YDR159W, strain sac3, hits give low values 0.966 | locus YDR162C, strain NBP2, hits give low values 0.998 | locus YDR195W, strain ref2 0.981 | locus YDR297W, strain sur2, hits give low values 0.992 | locus YDR318W, strain mcm21, hits give low values 1 | locus YDR334W, strain swr1, hits give low values 0.989 | locus YDR335W, strain msn5, hits give low values 0.998 | locus YDR388W, hits give low values 0.992 | locus YDR392W, strain spt3, hits give low values 0.974 | locus YDR502C, strain sam2, hits give low values 0.988 | locus YEL003W, strain gim4, hits give low values 0.986 | locus YEL037C, strain rad23, hits give low values 0.977 | locus YEL061C, strain CIN8 (second series), hits give low values 0.988 | locus YEL061C, strain CIN8, hits give low values 0.985 | locus YER015W, strain faa2, hits give low values 0.995 | locus YER016W, strain bim1, hits give low values 0.989 | locus YER110C, hits give low values 0.994 | locus YER111C, strain swi4, hits give low values 0.988 | locus YER155C, strain BEM2 (second series), hits give low values 0.985 | locus YER155C, strain BEM2, hits give low values 1 | locus YER167W, strain BCK2, hits give low values 1.01 | locus YFR010W, strain ubp6, hits give low values 0.996 | locus YGL078C, strain dbp3, hits give low values 0.995 | locus YGL086W, strain mad1, hits give low values 0.983 | locus YGL167C, strain pmr1, hits give low values 1 | locus YGL173C, strain kem1, hits give low values 0.984 | locus YGL227W, strain vid30, hits give low values 0.999 | locus YGL240W, strain doc1, hits give low values 0.991 | locus YGL248W, strain PDE1, hits give low values 0.969 | locus YGL253W, strain hxk2, hits give low values 0.988 | locus YGR078C, strain PAC10, hits give low values 0.968 | locus YGR135W, strain pre9, hits give low values 1.05 | locus YGR229C, strain SMI1, hits give low values 1 | locus YGR252W, strain gcn5, hits give low values 1.02 | locus YHR013C, strain ard1, hits give low values 0.988 | locus YHR027C, strain rpn1, hits give low values 0.999 | locus YHR030C, strain SLT2, hits give low values 1 and 0.966 | locus YHR079C, strain IRE1 (second series), hits give low values 0.993 | locus YHR079C, strain IRE1, hits give low values 0.974 | locus YHR094C, strain hxt1, hits give low values 0.997 | locus YHR129C, strain ARP1, hits give low values 1 | locus YHR142W, strain chs7, hits give low values 0.983 | locus YHR200W, strain rpn10, hits give low values 0.993 | locus YIL066C, strain RNR3, hits give low values 0.969 | locus YIL073C, strain SPO22, hits give low values 1.07 | locus YIL125W, strain kgd1, hits give low values 0.992 | locus YIR030C, strain dcg1, hits give low values 0.993 | locus YJL092W, strain hpr5, hits give low values 0.993 | locus YJL095W, strain BCK1 (second series), hits give low values 0.992 | locus YJL095W, strain BCK1, hits give low values 0.959 and 0.976 | locus YJL115W, strain asf1, hits give low values 0.984 | locus YJL129C, strain trk1, hits give low values 0.977 | locus YJL134W, strain LCB3, hits give low values 0.999 | locus YJL154C, strain vps35, hits give low values 0.987 | locus YJL164C, strain tpk1, hits give low values 0.948 | locus YJL166W, strain qcr8, hits give low values 0.986 | locus YJL168C, strain set2, hits give low values 0.987 | locus YJL187C, strain SWE1 (second series), hits give low values 0.954 | locus YJL187C, strain SWE1, hits give low values 0.992
